Measurements taken from PubChem BioAssay AID1159580 (chemical genetic matrix, 2015).
In all, about 5,500 compounds went through this assay and about 2,000 (36%) were called active. Roughly 18% stayed inconclusive and do not appear here. Rule as the data show it: active = normalized growth mostly below about 0.91 (no sharp cut-off); inconclusive = no clear call, values can overlap the other calls; inactive = mostly above about 0.92. Some of the results follow.

Assay: chemical genetic growth profiling, strain panel (AID 1159580);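 also: tested at 20 µM; growth read once vehicle control cultures reached saturation at 30 °C; 1 = growth at the plate median or of vehicle wells; lower values mean less growth of the strain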
Settings: growth OD

Measured: normalized growth

CC1(C)O[C@@H]2CC3C4CCC5=CC(=O)C=C[C@]5(C)[C@@]4(F)[C@@H](O)C[C@]3(C)[C@]2(C(=O)CO)O1 (some centres not stated)
inactive: S. cerevisiae deletion strains, locus YJR075W, strain HOC1, hits give low values 1.01 | S. cerevisiae deletion strains, locus YKL009W, strain mrt4, hits give low values 1.01 | S. cerevisiae deletion strains, locus YKL068W, hits give low values 0.999 | S. cerevisiae deletion strains, locus YKL085W, strain MDH1 (second series), hits give low values 0.996 | S. cerevisiae deletion strains, locus YKL085W, strain MDH1, hits give low values 0.996 | S. cerevisiae deletion strains, locus YKL160W, strain elf1, hits give low values 0.968 | S. cerevisiae deletion strains, locus YKL190W, strain CNB1, hits give low values 1.02 | S. cerevisiae deletion strains, locus YKR001C, strain vps1, hits give low values 1.01 | S. cerevisiae deletion strains, locus YKR026C, strain gcn3, hits give low values 1.01 | S. cerevisiae deletion strains, locus YKR091W, strain srl3, hits give low values 0.992 | S. cerevisiae deletion strains, locus YLL001W, strain dnm1, hits give low values 1.01 | S. cerevisiae deletion strains, locus YLL026W, hits give low values 0.982 | S. cerevisiae deletion strains, locus YLL041C, strain sdh2, hits give low values 0.999 | S. cerevisiae deletion strains, locus YLR027C, strain aat2, hits give low values 1 | S. cerevisiae deletion strains, locus YLR039C, strain RIC1, hits give low values 1.01 | S. cerevisiae deletion strains, locus YLR058C, strain SHM2, hits give low values 1.02 | S. cerevisiae deletion strains, locus YLR102C, strain apc9, hits give low values 0.998 | S. cerevisiae deletion strains, locus YLR113W, strain HOG1, hits give low values 0.984 | S. cerevisiae deletion strains, locus YLR221C, strain rsa3, hits give low values 0.974 | S. cerevisiae deletion strains, locus YLR258W, strain gsy2, hits give low values 0.979 | S. cerevisiae deletion strains, locus YLR262C, strain YPT6 (second series), hits give low values 1.01 | S. cerevisiae deletion strains, locus YLR262C, strain YPT6, hits give low values 1.03 | S. cerevisiae deletion strains, locus YLR268W, strain sec22, hits give low values 1 | S. cerevisiae deletion strains, locus YLR320W, strain mms22, hits give low values 0.96 | S. cerevisiae deletion strains, locus YLR330W, strain CHS5, hits give low values 1.01 | S. cerevisiae deletion strains, locus YLR342W, strain FKS1 (second series), hits give low values 1.01 | S. cerevisiae deletion strains, locus YLR342W, strain FKS1, hits give low values 0.986 | S. cerevisiae deletion strains, locus YLR357W, strain rsc2, hits give low values 0.948 | S. cerevisiae deletion strains, locus YLR370C, strain arc18, hits give low values 0.996 | S. cerevisiae deletion strains, locus YLR371W, strain rom2, hits give low values 0.995 | S. cerevisiae deletion strains, locus YLR384C, strain iki3, hits give low values 0.995 | S. cerevisiae deletion strains, locus YLR418C, strain cdc73, hits give low values 0.967 | S. cerevisiae deletion strains, locus YML016C, strain PPZ1, hits give low values 1.01 | S. cerevisiae deletion strains, locus YML032C, strain rad52, hits give low values 0.997 | S. cerevisiae deletion strains, locus YML120C, strain ndi1, hits give low values 0.995 | S. cerevisiae deletion strains, locus YML124C, strain tub3, hits give low values 1.01 | S. cerevisiae deletion strains, locus YMR058W, strain fet3, hits give low values 1 | S. cerevisiae deletion strains, locus YMR078C, strain ctf18, hits give low values 0.995 | S. cerevisiae deletion strains, locus YMR125W, strain sto1, hits give low values 0.992 | S. cerevisiae deletion strains, locus YMR129W, hits give low values 1.01 | S. cerevisiae deletion strains, locus YMR205C, strain PFK2, hits give low values 0.961 | S. cerevisiae deletion strains, locus YMR223W, strain ubp8, hits give low values 1.01 | S. cerevisiae deletion strains, locus YMR231W, strain pep5, hits give low values 0.998 | S. cerevisiae deletion strains, locus YMR263W, strain SAP30, hits give low values 1 | S. cerevisiae deletion strains, locus YMR307W, strain GAS1, hits give low values 0.998 | S. cerevisiae deletion strains, locus YNL067W, strain RPL9B, hits give low values 1.02 | S. cerevisiae deletion strains, locus YNL071W, strain lat1, hits give low values 1 | S. cerevisiae deletion strains, locus YNL128W, strain TEP1, hits give low values 1.02 | S. cerevisiae deletion strains, locus YNL153C, strain GIM3, hits give low values 1.01 | S. cerevisiae deletion strains, locus YNL183C, strain NPR1, hits give low values 0.955 | S. cerevisiae deletion strains, locus YNL209W, strain ssb2, hits give low values 1 | S. cerevisiae deletion strains, locus YNL233W, strain BNI4, hits give low values 1.01 | S. cerevisiae deletion strains, locus YNL248C, strain rpa49, hits give low values 0.991 | S. cerevisiae deletion strains, locus YNL250W, strain rad50, hits give low values 0.993 | S. cerevisiae deletion strains, locus YNL271C, strain bni1, hits give low values 1.01 | S. cerevisiae deletion strains, locus YNL298W, strain CLA4, hits give low values 1.01 | S. cerevisiae deletion strains, locus YNL307C, strain MCK1, hits give low values 1 | S. cerevisiae deletion strains, locus YNL322C, strain KRE1 (second series), hits give low values 0.961 | S. cerevisiae deletion strains, locus YNL322C, strain KRE1, hits give low values 1.01 | S. cerevisiae deletion strains, locus YNR049C, strain mso1, hits give low values 1.01 | S. cerevisiae deletion strains, locus YNR052C, strain pop2, hits give low values 1 | S. cerevisiae deletion strains, locus YOL006C, strain TOP1, hits give low values 1.02 | S. cerevisiae deletion strains, locus YOL012C, strain htz1 0.691 | S. cerevisiae deletion strains, locus YOL147C, strain pex11, hits give low values 1.01 | S. cerevisiae deletion strains, locus YOR001W, strain rrp6, hits give low values 1 | S. cerevisiae deletion strains, locus YOR061W, strain CKA2, hits give low values 1.01 | S. cerevisiae deletion strains, locus YOR069W, strain VPS5, hits give low values 1.02 | S. cerevisiae deletion strains, locus YOR070C, strain gyp1, hits give low values 0.994 | S. cerevisiae deletion strains, locus YOR080W, strain dia2, hits give low values 0.998 | S. cerevisiae deletion strains, locus YOR083W, strain WHI5, hits give low values 0.956 | S. cerevisiae deletion strains, locus YOR106W, strain vam3, hits give low values 0.966 | S. cerevisiae deletion strains, locus YOR136W, strain idh2, hits give low values 0.998 | S. cerevisiae deletion strains, locus YOR144C, strain elg1, hits give low values 1.01 | S. cerevisiae deletion strains, locus YOR184W, strain ser1, hits give low values 0.99 | S. cerevisiae deletion strains, locus YOR231W, strain MKK1, hits give low values 0.981 | S. cerevisiae deletion strains, locus YOR265W, strain rbl2, hits give low values 0.985 | S. cerevisiae deletion strains, locus YOR270C, strain vph1, hits give low values 1.04 | S. cerevisiae deletion strains, locus YOR290C, strain snf2, hits give low values 0.979 | S. cerevisiae deletion strains, locus YOR316C, strain cot1, hits give low values 0.994 | S. cerevisiae deletion strains, locus YPL051W, strain arl3, hits give low values 0.976 | S. cerevisiae deletion strains, locus YPL055C, strain LGE1, hits give low values 1.05 | S. cerevisiae deletion strains, locus YPL078C, strain atp4, hits give low values 0.992 | S. cerevisiae deletion strains, locus YPL106C, strain sse1, hits give low values 0.923 | S. cerevisiae deletion strains, locus YPL240C, strain hsp82, hits give low values 1 | S. cerevisiae deletion strains, locus YPL241C, strain CIN2, hits give low values 1.01 | S. cerevisiae deletion strains, locus YPL256C, strain CLN2, hits give low values 0.97 | S. cerevisiae deletion strains, locus YPR119W, strain clb2, hits give low values 0.994 | S. cerevisiae deletion strains, locus YPR141C, strain kar3, hits give low values 0.998 | S. cerevisiae deletion strains, locus YPR163C, strain tif3, hits give low values 1.01 | S. cerevisiae deletion strains, locus YPR167C, strain met16, hits give low values 0.997 | S. cerevisiae deletion strains, strain wtn01, hits give low values 0.989 | S. cerevisiae strains, strain wild type, hits give low values 1.01
